# From PubChem
# CYP2C19 inh = human CYP2C19 inhibition; CYP2C19 Supersomes, luciferin-H EGE luminescence, 30 min; 96,000 tested, 21% active; P33261; inhibition, % at 5 µM;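 active = CYP2C19 inhibition above a set limit at 5 µM in the primary screen, cut at about 50% in these data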;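 also: plate controls were negative control wells for no effect and 2.5 mM tranylcypromine positive control for full effect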
# Target sequence (P33261 whole entry, looked up): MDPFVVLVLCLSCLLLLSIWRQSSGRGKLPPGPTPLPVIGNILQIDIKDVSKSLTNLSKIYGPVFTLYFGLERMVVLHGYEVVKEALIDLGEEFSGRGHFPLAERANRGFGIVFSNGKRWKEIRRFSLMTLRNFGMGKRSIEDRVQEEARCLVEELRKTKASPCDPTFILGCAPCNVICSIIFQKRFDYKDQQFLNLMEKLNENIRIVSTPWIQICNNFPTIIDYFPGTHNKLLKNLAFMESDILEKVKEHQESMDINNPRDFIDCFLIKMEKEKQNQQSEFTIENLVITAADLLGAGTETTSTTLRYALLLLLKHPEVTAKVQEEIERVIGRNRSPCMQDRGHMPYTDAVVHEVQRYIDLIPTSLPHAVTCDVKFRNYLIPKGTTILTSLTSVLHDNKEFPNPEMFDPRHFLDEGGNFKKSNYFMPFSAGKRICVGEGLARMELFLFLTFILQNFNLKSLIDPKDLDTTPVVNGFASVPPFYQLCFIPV
# CYP2C9 act = CYP2C9 (human) activation | P11712 | recombinant CYP2C9, luciferin-H conversion, luminescence; hits give high values; factor 1 = untreated enzyme, 0 = blocked | activation factor at 5 µM | 96,000 tested, 1.4% active;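 active = activation factor of 2 or more for CYP2C9 at a 5 µM dose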;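 also: 0 = sulfaphenazole-blocked wells and 1 = vehicle-only wells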
# CYP2C9 inhib = blocks human cytochrome P450 2C9. 96,000 tested, 20% active. inhibition, % at 5 µM. CYP2C9 Supersomes, luciferin-H conversion, luminescence. P11712;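 active = blocking of liver enzyme CYP2C9 beyond about 50% at 5 µM, limit read from the data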
# CYP2C19 act = cytochrome P450 2C19 (human) activation | 96,000 tested, under 10 active | recombinant CYP2C19, luciferin-H EGE luminescence; hits give high values; 0 = fully inhibited enzyme, 1 = untreated enzyme | activation factor at 5 µM | P33261 | AID 1025;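 active = activation factor of at least 2 at 5 µM in the primary screen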;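 also: 0 = wells with 2.5 mM tranylcypromine and 1 = vehicle-only wells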
# Numbers without * were called inactive. A selection: hits, their analogues and other compounds. The true share with any hit is near 31%.
SMILES,CYP2C19 inh,CYP2C9 act,CYP2C9 inhib,CYP2C19 act
CCCc1cc2c(cc1NC(=O)c1ccc(C)cc1)OCO2,98.2*,0.6,40.6,0
CCc1nn(CC(=O)NCCCN(CC)Cc2ccccc2)c(=O)c2cc3sccc3n12,-3.9,1.1,-9.7,1
COc1ccc(N2C(N)=NC(N)=NC2(C)C)cc1,-17.1,1.1,-11.8,1.2
COc1cccc(CNC(=O)Cn2c(=O)oc3ccccc32)c1OC,65.6*,1,4.0,0.3
CCSc1ncc(Cl)c(C(=O)Nc2sc3c(c2C(=O)NCc2cccnc2)CCCC3)n1,3.6,0.9,11.1,1
CCOC(=O)N1CCN(c2c(NCC3CCN(Cc4cccc(C)c4)CC3)c(=O)c2=O)CC1,-6.1,1,-1.8,1.1
CCOc1cccc(NC(=O)Cc2cccs2)c1,86.1*,0.4,57.7*,0.1
Cn1c(=O)c2c(nc(OCc3ccc4c(c3)OCO4)n2Cc2ccccc2Cl)n(C)c1=O,56.2*,0.9,10.2,0.4
Cc1ccc(NC(=O)c2ccc(CSc3nccc(C)n3)cc2)cc1,31.7,0.4,64.5*,0.7
c1ccc(CCNc2nc3ccccc3s2)cc1,97.0*,0.2,81.5*,0
O=C(CN(Cc1ccccc1F)S(=O)(=O)c1ccc(Cl)cc1)NCCCO,54.4*,0.9,14.2,0.5
Cc1csc(NC(=O)CSc2nnc(Cn3c(=O)sc4ccccc43)n2-c2ccccc2)n1,-12.0,0.4,60.7*,1.1
CCSC1=C(C#N)C(c2cccc(O)c2)CC(=O)N1 (stereo not given),11.2,1,-2.1,0.9
Cn1cnnc1SCc1ccccc1,-12.6,1.2,-22.2,1.1
Cc1cccc(-c2c3c(=O)n(C)c(=O)n(C)c3c3cccnn23)c1,25.4,1.9,-86.0,0.7
COc1ccc(CN2CCN(C(=O)c3cccnc3)CC2)cc1Br,93.6*,0.5,47.3,0.1
CCC(=O)Nc1cccc(-c2cn3ccsc3n2)c1,-1.2,1.5,-52.0,1
CN(C)S(=O)(=O)c1ccc(NC(=O)c2ccccn2)cc1,8.5,0.8,15.3,0.9
Cc1ccc2c(c1)C(O)(CC(=O)c1ccc3c(c1)OCO3)C(=O)N2 (stereo not given),58.4*,0.8,21.6,0.4
CCn1c(COc2ccc(C)cc2)nnc1SCC(=O)Nc1cc(OC)ccc1OC,89.5*,0.5,47.9,0.1
CCN(CC)C(=O)CSc1nc2ccccc2c(=O)n1-c1cccc(OC)c1,33.3,0.3,71.4*,0.7
C/C(=N\NC(=O)c1cccc(Br)c1)c1cccc(NC(=O)c2ccc(C)o2)c1,-12.0,1,2.7,1.1
Cn1cnnc1SCc1ccc(C#N)cc1,-3.8,1.4,-36.4,1
O=S(=O)(NCc1cccnc1)c1cccc2cccnc12,-5.8,1.6,-63.1,1.1
O=C(NCCc1csc(-c2cccnc2)n1)c1cccc2ccccc12,78.9*,0.1,86.2*,0.2
SMILES,CYP2C19 inh,CYP2C9 act,CYP2C9 inhib,CYP2C19 act
Cc1cc(C)c2c(N=CN(C)C)c(C(=O)N3CCN(c4ncccn4)CC3)sc2n1,36.9,0.3,68.6*,0.6
O=C(ONC1=NCCCCC1)c1ccc(Cl)cc1,7.7,1.1,-10.5,0.9
C#CCn1cnc2c(cnn2-c2ccc(C)c(C)c2)c1=O,64.2*,0.7,27.4,0.4
COc1cc(C2C(C(=O)c3ccco3)=C(O)C(=O)N2c2cc(C)on2)cc(Br)c1O (stereo not given),-0.1,0.4,59.6*,1
Cc1ccc(C(=O)O)cc1S(=O)(=O)N1CCC(C(=O)O)CC1,-17.8,1.3,-25.3,1.2
Cc1cc2ccccc2n1CCNC(=O)C(C)C,50.4*,0.9,7.9,0.5
CCCC(=O)Nc1ccccc1NC(C)=O,-11.6,1.1,-8.6,1.1
CS(=O)(=O)N1CCCC(C(=O)NCCc2ccc(Cl)cc2)C1 (stereo not given),4.5,0.9,9.0,1
O=C(Nc1ccc2oc(-c3ccccc3F)nc2c1)c1ccc2c(c1)OCCO2,49.2,0.5,51.3*,0.5
O=C(COc1ncnc2ccccc12)N1CCN(S(=O)(=O)c2ccc(Cl)cc2)CC1,9.6,0.7,32.8,0.9
O=P(Cc1nnco1)(c1ccccc1)c1ccccc1,8.0,0.8,20.7,0.9
